Data reported in PubChem BioAssay (NCI).
The panel holds about 79,000 compounds, 15% with a hit somewhere; the sample as a whole holds those more often. Active and inactive are the calls of the source. Cut-off read from the data, not from the text of the source: active = growth inhibition above about 70%; inactive = the rest.

Assay: NCI Yeast Anticancer Drug Screen. Data for the mlh1 rad18 strain (AID 175)
Conditions: S. cerevisiae mlh1 rad18 strain growth inhibition; at 50.0 µM (retest, dose inferred, filed as 5.0); stronger effect = higher value
Outline: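 Genetically defined yeast (DNA repair-deficient) exposed to compounds; growth inhibition determined relative to vehicle.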

Row | SMILES | growth inhibition
1 | O=[N+]([O-])c1cc(F)c(Sc2cc(Br)c([N+](=O)[O-])cc2F)cc1Br | -4% (inactive)
2 | C=CS(=O)(=O)c1ccc(C)cc1 | 87% (active)
3 | NC(CSSCC(N)C(=O)Nc1ccc2ccccc2c1)C(=O)Nc1ccc2ccccc2c1 (stereo not given) | 99% (active)
4 | COc1ccc(C2=CCC3C4CC=C5CC(O)CCC5(C)C4CCC23C)s1 (stereo not given) | 75% (active)
5 | O=C(O)COc1ccccc1C(=O)O | -1% (inactive)
6 | O=[N+]([O-])c1ccc(NNS(=O)(=O)c2ccccc2)c([N+](=O)[O-])c1 | 16% (inactive)
7 | CCOc1nc(N)nc(C)c1N=Nc1ccc(Cl)cc1 | 88% (active)
8 | Nc1ccc2c(c1)CCc1ccccc1-2 | 45% (inactive)
9 | O=c1c2cc3c(cc2c2cccc4c2n1CCC4)OCO3 | 15% (inactive)
10 | O=C(COc1ccc(Br)cc1Br)N1N=C(c2ccc([N+](=O)[O-])o2)CC1(O)c1ccccc1 (stereo not given) | 22% (inactive)
11 | Nc1cc(Br)cc2c1[nH]c1ccc(Br)cc12 | 98% (active)
12 | Clc1ccccc1CCc1cc(-c2ccccc2)n[nH]1 | 97% (active)
13 | O=C(CSc1nnc(-c2ccc(N=Cc3ccc(Cl)cc3)cc2)o1)Nc1ccccc1Cl | 58% (inactive)
14 | COC(=O)CCCCC(=O)N(C(C)C)C(C)C | -5% (inactive)
15 | CCc1ccccc1NC(=O)C(=O)CC(=O)c1ccc(Cl)s1 | 5% (inactive)
16 | CCNC(=S)N/N=C/c1ccccn1 | 97% (active)
17 | [N-]=[N+]=Nc1c(C=O)c(=O)n(-c2ccccc2)c2ccccc12 | 67% (inactive)
18 | COc1cc2c(c(O)c1C)C(=O)C(Cl)=CC2=O | 99% (active)
19 | O=c1[nH]c(=O)c2cc([N+](=O)[O-])cc([N+](=O)[O-])c2[nH]1 | 38% (inactive)
20 | CCOC(=O)NC(=S)Nc1ccsc1 | 0% (inactive)

Row | SMILES | growth inhibition
21 | O=C(/C(O)=C(\O)C(=O)N(C1CCCCC1)C1CCCCC1)N(C1CCCCC1)C1CCCCC1 | 86% (active)
22 | Nc1nccc2c1ncn2C1C=C(CO)C(O)C1O (stereo not given) | 89% (active)
23 | NC(=Nc1ccccc1)c1ccc2c(c1)c1c(n2Cc2ccccc2)CCCC1 | 99% (active)
24 | CC/C(=C(/CC)c1ccc(O)cc1)c1ccc([O-])cc1.CC/C(=C(/CC)c1ccc(O)cc1)c1ccc([O-])cc1.O=C([CH-]C(=O)c1ccccc1)c1ccccc1.O=C([CH-]C(=O)c1ccccc1)c1ccccc1.[Ti+4] | 93% (active)
25 | CC(=O)c1c(O)c2ccc(Cl)cc2[nH]c1=O | 94% (active)
26 | CCOC(=O)c1cnccc1CC1(C#N)c2ccccc2C=CN1C(=O)c1ccccc1 (stereo not given) | 67% (inactive)
27 | O=c1cc(-c2ccccc2)oc(-c2ccccc2)c1 | -103% (inactive)
28 | CCCCCC/C=C\C=O | 5% (inactive)
29 | O=C1NC(=O)C(c2ccccc2)(c2ccccc2)C2CC3c4[nH]c5ccccc5c4CCN3CC12 (stereo not given) | 60% (inactive)
30 | Nc1ccc(-c2ccc(N)cc2S(=O)(=O)O)c(S(=O)(=O)O)c1 | -4% (inactive)
31 | Oc1ccc2ccccc2c1/C=N\Sc1ccccc1 | 99% (active)
32 | CCCC(C)c1ccc(O)cc1 (stereo not given) | 39% (inactive)
33 | CCOC(=O)/C(=C\c1ccc(Cl)cc1)C(C)=O | 98% (active)
34 | O=C(O)C(SC1=NNC2(C(=O)N1)c1ccccc1-c1ccccc12)SC1=NNC2(C(=O)N1)c1ccccc1-c1ccccc12 | 95% (active)
35 | Cc1sc(Cc2ccccc2)nc1-c1ccc(N=Cc2ccc(N(CCOS(C)(=O)=O)CCOS(C)(=O)=O)cc2)cc1 | 95% (active)
36 | CCCCc1ccc(Nc2nc(N)c3[nH]cnc3n2)cc1 | 40% (inactive)
37 | O=C(c1c(F)c(F)c(F)c(F)c1F)n1c(=S)n(C(=O)c2c(F)c(F)c(F)c(F)c2F)c2ccccc21 | 95% (active)
38 | Cc1ccnc2sc3ccccc3c(=O)c12 | 95% (active)
39 | O=[N+]([O-])c1ccc2c(c1)CCc1ccccc1-2 | 89% (active)
40 | NNc1ccc(Br)cc1 | 100% (active)

Same assay, conditions: S. cerevisiae mlh1 rad18 strain growth inhibition; at 50.0 µM; stronger effect = higher value

Row | SMILES | growth inhibition
41 | O=[N+]([O-])c1cc(F)c(Sc2cc(Br)c([N+](=O)[O-])cc2F)cc1Br | 19.9% (inactive)
42 | C=CS(=O)(=O)c1ccc(C)cc1 | 88.5% (active)
43 | NC(CSSCC(N)C(=O)Nc1ccc2ccccc2c1)C(=O)Nc1ccc2ccccc2c1 (stereo not given) | 88% (active)
44 | COc1ccc(C2=CCC3C4CC=C5CC(O)CCC5(C)C4CCC23C)s1 (stereo not given) | 94.7% (active)
45 | O=C(O)COc1ccccc1C(=O)O | 5.7% (inactive)
46 | O=[N+]([O-])c1ccc(NNS(=O)(=O)c2ccccc2)c([N+](=O)[O-])c1 | 13.8% (inactive)
47 | CCOc1nc(N)nc(C)c1N=Nc1ccc(Cl)cc1 | 89.6% (active)
48 | Nc1ccc2c(c1)CCc1ccccc1-2 | 86.5% (active)
49 | O=c1c2cc3c(cc2c2cccc4c2n1CCC4)OCO3 | 53.7% (inactive)
50 | O=C(COc1ccc(Br)cc1Br)N1N=C(c2ccc([N+](=O)[O-])o2)CC1(O)c1ccccc1 (stereo not given) | 58.8% (inactive)
51 | Nc1cc(Br)cc2c1[nH]c1ccc(Br)cc12 | 98.9% (active)
52 | Clc1ccccc1CCc1cc(-c2ccccc2)n[nH]1 | 97.7% (active)
53 | O=C(CSc1nnc(-c2ccc(N=Cc3ccc(Cl)cc3)cc2)o1)Nc1ccccc1Cl | 20.4% (inactive)
54 | COC(=O)CCCCC(=O)N(C(C)C)C(C)C | 19.1% (inactive)
55 | CCc1ccccc1NC(=O)C(=O)CC(=O)c1ccc(Cl)s1 | -0.1% (inactive)
56 | CCNC(=S)N/N=C/c1ccccn1 | 76.5% (active)
57 | [N-]=[N+]=Nc1c(C=O)c(=O)n(-c2ccccc2)c2ccccc12 | 68.7% (inactive)
58 | COc1cc2c(c(O)c1C)C(=O)C(Cl)=CC2=O | 99.2% (active)
59 | O=c1[nH]c(=O)c2cc([N+](=O)[O-])cc([N+](=O)[O-])c2[nH]1 | 75% (active)
60 | CCOC(=O)NC(=S)Nc1ccsc1 | 29.9% (inactive)

Row | SMILES | growth inhibition
61 | O=C(/C(O)=C(\O)C(=O)N(C1CCCCC1)C1CCCCC1)N(C1CCCCC1)C1CCCCC1 | 97.8% (active)
62 | Nc1nccc2c1ncn2C1C=C(CO)C(O)C1O (stereo not given) | -8.5% (inactive)
63 | NC(=Nc1ccccc1)c1ccc2c(c1)c1c(n2Cc2ccccc2)CCCC1 | 99.7% (active)
64 | CC/C(=C(/CC)c1ccc(O)cc1)c1ccc([O-])cc1.CC/C(=C(/CC)c1ccc(O)cc1)c1ccc([O-])cc1.O=C([CH-]C(=O)c1ccccc1)c1ccccc1.O=C([CH-]C(=O)c1ccccc1)c1ccccc1.[Ti+4] | 89% (active)
65 | CC(=O)c1c(O)c2ccc(Cl)cc2[nH]c1=O | 66.7% (inactive)
66 | CCOC(=O)c1cnccc1CC1(C#N)c2ccccc2C=CN1C(=O)c1ccccc1 (stereo not given) | 89.2% (active)
67 | O=c1cc(-c2ccccc2)oc(-c2ccccc2)c1 | 43.6% (inactive)
68 | CCCCCC/C=C\C=O | 51.4% (inactive)
69 | O=C1NC(=O)C(c2ccccc2)(c2ccccc2)C2CC3c4[nH]c5ccccc5c4CCN3CC12 (stereo not given) | 73.8% (active)
70 | Nc1ccc(-c2ccc(N)cc2S(=O)(=O)O)c(S(=O)(=O)O)c1 | -38.7% (inactive)
71 | Oc1ccc2ccccc2c1/C=N\Sc1ccccc1 | 99% (active)
72 | CCCC(C)c1ccc(O)cc1 (stereo not given) | 91.7% (active)
73 | CCOC(=O)/C(=C\c1ccc(Cl)cc1)C(C)=O | 91.5% (active)
74 | O=C(O)C(SC1=NNC2(C(=O)N1)c1ccccc1-c1ccccc12)SC1=NNC2(C(=O)N1)c1ccccc1-c1ccccc12 | 97.3% (active)
75 | Cc1sc(Cc2ccccc2)nc1-c1ccc(N=Cc2ccc(N(CCOS(C)(=O)=O)CCOS(C)(=O)=O)cc2)cc1 | 96.5% (active)
76 | CCCCc1ccc(Nc2nc(N)c3[nH]cnc3n2)cc1 | 91.6% (active)
77 | O=C(c1c(F)c(F)c(F)c(F)c1F)n1c(=S)n(C(=O)c2c(F)c(F)c(F)c(F)c2F)c2ccccc21 | 86.1% (active)
78 | Cc1ccnc2sc3ccccc3c(=O)c12 | 83.9% (active)
79 | O=[N+]([O-])c1ccc2c(c1)CCc1ccccc1-2 | 68.7% (inactive)
80 | NNc1ccc(Br)cc1 | 89.7% (active)
